Assay results from ChEMBL document CHEMBL3988442, “University of Dundee, Small-Polar-MMV Screening Library” (2021).
The whole screen tested about 48,000 compounds, of which about 13,000 (27%) showed an effect of 50% or more. The list shows a part of the results.

These compounds were tested on Wolbachia pipientis (assay: Anti-Wolbachia Cell-Based Screen). Details: 5 µM.
Type: functional
Parameters: scale not given: in the data most compounds retested in dose-response had high values

Compound | Percent Effect [%]
CCOC(=O)N1CCC2(CC1)N=C(CCC(C)C)NC2=O | 0.1534
CCc1ncc(C(=O)NC(C)(C)C(=O)OC)s1 | -4.518
CC(C)(C)C(O)CN1CCN(C(=O)c2cccc3ncccc23)CC1 (configuration not stated) | 5.5
Cc1nccn1CCN(C)c1cc(C(C)C)nc2ccnn12 | -21.61
CCCc1nc(N2Cc3cnn(Cc4ccc(F)cc4)c3C2)no1 | 5.743
COc1c(CNCc2ccc(N3CCOCC3)cc2)c(C)nn1C | -35.64
Oc1cccc(CN2CCN(C3CCc4ccccc4C3)CC2)c1 (configuration not stated) | 111.6
CN(Cc1noc(-c2ccccc2)n1)C(=O)CSc1nnc(N)s1 | 121.6
Cc1cc(C2CCCN(C(=O)COc3ccc(F)cc3)C2)n[nH]1 (configuration not stated) | -12.08
O=C(c1ccc[nH]1)N1CCOCC2(C1)CN(c1ccccc1)C(=O)CO2 (configuration not stated) | 99.07
CCC(CNC(=O)c1ccccc1OC)N1CCc2ccccc2C1 (configuration not stated) | 13.81
COC(=O)c1oc(CNC(C)(C)c2ccc3c(c2)OCO3)cc1C | -12.91
O=c1[nH][nH]cc1-c1ccnc(NCCc2ccc(F)cc2)n1 | 99.64
COc1ccc(C(=O)NC[C@H]2COCc3nc4cc(C)ccc4n32)cc1 | -9.863
N#Cc1ccc2c(c1)CN(C(=O)C1CC=CC1)C2c1cnco1 (configuration not stated) | -2.479
Cc1ccc(C(=O)N2CCC3(CCN(Cc4ccccn4)C3=O)C2)cn1 (configuration not stated) | 76.19
CNC(=O)C(C)(C)N1CCC[C@H]1C(=O)NCCN1CCCC1.Cl.Cl | 7.406
Cc1ccsc1CN1CC2(CCN(C(=O)C3CC3)CC2)CC1C(=O)O (configuration not stated) | -16.18
Cc1cccc(CNC(Cc2ccsc2)c2nc(C)c(C)s2)n1.Cl (configuration not stated) | 125.8
COc1ccc(CNC(=O)c2cc3c(nc2O)CCC(C)C3)cc1 (configuration not stated) | -13.47
Cn1ncc(C(=O)OCC2CCN(c3ccccc3)C2)c1C(F)F (configuration not stated) | 4.797
CCn1nc(C)c(CNC(=O)c2cn(CC3CCCO3)nn2)c1C (configuration not stated) | 113.5
CC(C)NC(=O)C1CN(C(=O)c2cccs2)CC12CCOCC2 (configuration not stated) | -10.16
CCc1cnc(N2CCN(CC(=O)Nc3c(C)n[nH]c3C)CC2)s1 | -15.52
CCc1ccc(CN2CCC(CNS(=O)(=O)C3CC3)C2)nc1 (configuration not stated) | -5.185
Cc1nnc2n1CCN(C(=O)c1cc(C)n(-c3ccccn3)c1C)C2 | -6.785

Compound | Percent Effect [%]
O=C(NCC1CCOC1)N1CCN(c2ncccn2)CC1 (configuration not stated) | 14.21
Cn1ccnc1SCCNC1CCN(c2ncccn2)CC1 | 12.3
CC(=O)N1CCC(N[C@@H]2CO[C@H](CNC(=O)c3cccs3)[C@H]2O)CC1 | 1.318
COCC1CN(C(=O)c2ccccn2)Cc2nccn2C1 (configuration not stated) | 101.9
CS(=O)(=O)CCCC(=O)Nc1cc(Cl)c(Cl)cn1 | 1.598
O=C(NCCc1cccs1)[C@H]1CO[C@H]2CCN(CC3CC3)C[C@H]2C1.O=C(O)C(F)(F)F | 100.3
Cc1nc(C2CCN(C(=O)COC(C)C)CC2)cc(N2CCOCC2)n1 | 30.46
Cn1ccnc1COc1ccc(CSc2nnnn2C2CC2)cc1 | -14.27
CCN(CC1CCOC1)C(=O)Nc1ccc(OC)nc1 (configuration not stated) | 9.48
O=C(NC[C@H]1C[C@@H]2CN(C(=O)c3ccno3)C[C@@H]2O1)C1CCC1 | 2.338
O=C(O)c1cccc(CN2CCCC(c3ccn[nH]3)C2)c1 (configuration not stated) | 109.3
Cc1nc(COC[C@@H]2CC[C@H]3[C@H](CCN3C(=O)C3CC3)O2)cs1 | -1.141
Cc1nn(C)c(C)c1C1COCCN1c1ncnc2sccc12 (configuration not stated) | -13.78
COc1cccc(SCC(=O)N2CCC(N3CCCC(O)C3)CC2)c1 (configuration not stated) | 2.194
CNC(=O)COC1COC2(CCN(c3ccc(C#N)cc3)CC2)C1.O=C(O)C(F)(F)F (configuration not stated) | 4.884
O=C(CC1CCCO1)NCCCC(=O)Nc1ccc(Cl)cc1 (configuration not stated) | 117.3
Cc1nc(C)c(C(=O)N2CCCC(n3ccnc3C)C2)s1 (configuration not stated) | 110.6
CCc1cc(NC(C)(C)C)nc(N2CCOCC2)n1 | -8.862
CCN1CC2(CCN(CC3COCCO3)CC2)OC1=O (configuration not stated) | -23.81
Cc1cc(C)cc(C(=O)NCCCNc2ncccn2)c1 | -23.32
O=C1c2c(O)cc(O)cc2O[C@@H](c2ccc(O)cc2)[C@@H]1O | 0.6664
Cc1ccc(-c2cnc(CCC(=O)NCCN3CCOCC3)o2)cc1C | 7.661
CC(C(=O)NCc1ccnc(Oc2ccc(F)cc2)c1)n1cncn1 (configuration not stated) | -19.79
Cc1nc(N2CCCC2)nc(C)c1NC(=O)c1ccco1 | 8.53
CCC(C#N)NC(=O)CCNC(=O)C(C)(C)C (configuration not stated) | -9.888
O=S(=O)(NC1CCC2(CC1)OCCO2)c1cccc(Br)c1 | -35.45

Compound | Percent Effect [%]
Cc1ccnc(N2CCC(=O)N(Cc3ccc(F)cc3)C(C(C)C)C2)n1 (configuration not stated) | -3.35
O=C(c1cccnc1N1CCN(Cc2ccoc2)CC1)N1CCCCC1 | 11.57
O=C(NCC1CC1)[C@H]1C[C@@H]2CN(C(=O)NCC3CCCCC3)C[C@H]1O2 | 9.811
O=C(Cc1ccon1)NC1CC2(CCC2)Oc2ccccc21 (configuration not stated) | 0.8032
CNC(=O)c1ccc(C(=O)N2CCCC(n3ccnc3C)C2)cn1 (configuration not stated) | 94.35
CC(C(=O)O)N1CCc2onc(-c3ccc4c(c3)OCO4)c2C1 (configuration not stated) | -4.68
CC(O)CNC(=O)NCCCN1CCN(c2ncccn2)CC1 (configuration not stated) | -2.851
Cc1cc(C)n(-c2ccc(N3CCC(O)CC3)nc2)n1 | -17.54
c1ccc(N2CCOCC3(CCCN(c4nccs4)C3)C2)nc1 (configuration not stated) | 105.2
Cc1ccccc1OC1CCN(CC(=O)Nc2cn(C)nc2C)CC1 | 143.3
O=C(CN(Cc1cccc(F)c1)CC1CCCO1)N1CCCC1 (configuration not stated) | 12.97
Cc1ccc(C)c(OCCN2CCC(N3CCNC3=O)CC2)c1 | -4.141
Cc1ccc(C2(O)CCN(Cc3nc(C)n4ccccc34)CC2)nc1 | -9.121
Cc1cc(C[C@@H]2CCC[C@H]2NCc2cc(C)c(O)c(C)c2)on1.O=C(O)CC(O)(CC(=O)O)C(=O)O | -7.471
COCC(=O)N1CCCN(Cc2c(C)nc3ccc(Cl)cn23)CC1 | -0.9556
Cn1[nH]c(C2CCC2)c(-c2ccc3c(c2)OCO3)c1=N | 9.847
CCc1ccc(CN2CCCCC2c2n[nH]cc2-c2cc(C)no2)cc1.Cl (configuration not stated) | 131.5
COc1cccc(Cl)c1C(C(=O)O)N(C)Cc1c(C)n[nH]c1C (configuration not stated) | -23.52
O=C(c1cccc(CNS(=O)(=O)c2ccc(F)cc2)c1)N1CCCC1 | 130.7
Cc1nc(CN2CCN(C(C)C(=O)NC3CCCC3)CC2)cs1 (configuration not stated) | -11.13
O=C(Cc1ccc(F)cc1)NS(=O)(=O)c1ccc(F)c(F)c1 | -8.123
CN(Cc1cccs1)C(=O)CN1C(=O)c2cc(Cl)c(Cl)cc2C1=O | 78.58
Cc1nc2c(c(N3CC=CC3)n1)CCN(Cc1ccoc1)CC2 | 2.971
COc1cc(C(=O)N2CCCC(CNS(C)(=O)=O)C2)cc(OC)c1C (configuration not stated) | 0.06204
c1ccc(O[C@H]2COCCN(CC3CC3)C2)cc1 | -13.37
Cn1cc(C2CC(=O)NC23CCN(C(=O)c2cccnc2)CC3)cn1.O=C(O)C(F)(F)F (configuration not stated) | 11.55

Compound | Percent Effect [%]
Cc1nc(NC(=O)N2CCCC(C(C)(C)O)C2)nn1C (configuration not stated) | 7.598
O=c1[nH]c(-c2ccncc2)ncc1-c1ccnc(N2CCOCC2)n1 | 98.38
CCc1ccc(C(=O)NC2CCN(c3cnn(C)c3)C2=O)o1 (configuration not stated) | 0.5002
CC(C)(Cn1cnc(-c2ccccc2)c1-c1ccco1)N1CCOCC1 | 0.7687
COC(=O)CCC(=O)N1CCc2nc(C(=O)N(C)C)sc2CC1 | -18.4
CCOCCOC(C)C(=O)Nc1ccc2c(ccn2CC)c1 (configuration not stated) | -1.618
Cc1sc(CN)nc1-c1ccc(Cl)cc1Cl | -19.51
CC1(C)CC(N2Cc3nc(N4CCOCC4)ncc3C2=O)CC(C)(C)N1 | 10.47
Cc1ncc(-c2ccnc(N3CCCCCC3)n2)c(-c2cccnc2)n1 | -6.559
Cc1noc(C2CCN(C(=O)c3cc(Br)ccc3F)CC2)n1 | 2.952
COc1ccccc1C1(CNc2cn[nH]c(=O)c2Cl)CC1 | 2.708
COc1ccc(C(C)C)cc1C1CC(=O)NCc2nc(N(C)C)sc21 (configuration not stated) | -38.77
O=C(c1ccon1)N1CCc2ncnc(NCc3cccnc3)c2CC1 | -8.818
CCOc1ccc(CCCC(=O)N2CCC(C(=O)NC)C2)cc1C (configuration not stated) | 83.39
Cc1cccc(CN2CCc3ncnc(-c4ccsc4)c3CC2)n1.O=C(O)C(F)(F)F | 18.15
CC(O)C(=O)N1CCC(c2[nH]ncc2-c2ccccc2)CC1 (configuration not stated) | 105.3
Cc1nc2ncnn2c(C)c1CCC(=O)Nc1cccn(C)c1=O | 1.385
CC(C)c1noc(CCC(=O)NCC2CCOC2)n1 (configuration not stated) | 7.119
Cc1cc(CNc2cc(Cl)ccc2OCCS(C)(=O)=O)no1 | 12.16
CCN1CC(COC(C)(C)C)Oc2ccncc2S1(=O)=O (configuration not stated) | 103.5
COC(=O)c1ccc(S(=O)(=O)N2CCCn3ncnc32)s1 | 103.1
Cn1c(-c2ccccc2Cl)nc2cc(C(=O)NCC3(C)COC3)cnc21 | 7.504
COCCN1C(=O)CC(c2cccnc2)C12CCN(C)CC2 (configuration not stated) | 113.4
O=C(NC1CC1)c1nc2c(o1)CN(c1ncccn1)C2 | -9.105
